The results in this text go back to the OligoGym collection.
Also: reference of the scale not given here.

For the first assay, the target named is FLG. Description: pooled miR-30 sensor sort-seq; sequence = guide strand. Conditions: shRNA.
Regarding TTGATTGTTCCTCATTACGTGT, the sensor-assay potency score (higher = more potent) is -0.377.
Still for that read-out and setting: the result for TTTACTTGAGTTATGATGGTTT reads 0.102; that for AATTGTAACTAACACTTCCGTG, -0.414.

The next assay concerns the target FLNC. The assay is described as above. To be noted: shRNA.
Take TTGTCTGTCACATAGGTGTCTG: the sensor-assay potency score (higher = more potent) is -0.552.
The same measure, in the same setting: for TTGTCGGTGATGTTGGGCCGTG the value was -1.35.
Turning to TAGCTGACAGCACATGAGCCAT, the sensor-assay potency score (higher = more potent) is -1.71.
Same read-out and setting: the result for TTGAACTTGATGGAGACCTCAT reads -0.144.
Same read-out and setting: the result for TGAGCCATCACCATTGTCCTGG reads 0.0505; that for TTGATGTCCACCTTGCTTGGGC, 0.144; that for TAGGCTGACACCAAGCCTGGGT, -0.0141.
Same read-out and setting: for TTGAGGTGCTCATTGCACCAGC the value was -0.419; for TAGGAGACAGCATAGGTGCGAT, -0.825; for TTCAGTGACACGTCCGTGGAGG, -0.25.
Sequence TTGAGGTCACAGGTGCTGCCGA had a sensor-assay potency score (higher = more potent) of -0.595.
Take TACTGCACTCGGTAGGTGCCGT: the sensor-assay potency score (higher = more potent) was -0.627.
Still for that read-out and setting: for TAGGACACAGTGTACGTGCCAT the value was -0.557; for TTGACTGCAGTCCACTGTGAAG, -1.44; for TTGATGGTGATGGTGTACCGGC, -1.25.
Still for that read-out and setting: for TTGACGGTGAAGGTGTCGTTGT the value was -0.371.
The same measure, in the same setting: the result for TTGTCAGCAAACTTGATGTTGA reads -0.54; that for TTACAGGTGATCTCTGCCTTGG, -0.839; that for TGAACTCTGATGACACACCGGT, 0.0555.
Regarding TAGAGCTTCAGGTCTCCCTTGC, the sensor-assay potency score (higher = more potent) was found to be 0.291.
Same read-out and setting: for TAGGTGACTTTGCATGTCCCGT the value was -0.929.
Same read-out and setting: for TTGAGGTTGAGGTCACAGGTGC the value was -0.307; for TTTGATTTTGCTGAGGTCCAGC, 0.0406.
Regarding TTGGTGACAATAGTGAAGGTGG, the sensor-assay potency score (higher = more potent) amounted to 0.0613.

Another assay concerns the target FMNL2. The assay is described as above. Conditions: shRNA.
With TAATTCTGCAATTAACTCTTGC, the sensor-assay potency score (higher = more potent) was -0.103.
On to TTATAGAGACAGATGCTGCTAT, for which the sensor-assay potency score (higher = more potent) was 0.344.
On the same count and under the same terms, the result for TTCTTCTTTTTCTTTGACCATT reads -1.21; that for TTTCTCTAGCTCATGAATCTTT, -0.357.
Same read-out and setting: for TTCCATGAGAGCTTGTTCCTGC the value was 0.908.
For TAGCTTTACATATTTCATCAGC, the sensor-assay potency score (higher = more potent) is -0.662.
Same read-out and setting: the result for TTATATGCTTTCACAAACCGGA reads -0.533; that for TTCTGCAATTAACTCTTGCTGC, -0.158.
For TTGAGTATTTGCATCTTTGTAG, the sensor-assay potency score (higher = more potent) is 0.305.
TAGACTGTCTTTGAATTGCTTC returned a sensor-assay potency score (higher = more potent) of 0.088.
On the same count and under the same terms, the result for TTATCTTTAACTTGTCGTCTTC reads 0.239; that for TACAATATTAATAAACTGCATA, -0.855.
